Experimental findings from PubChem BioAssay AID2320 (National Center for Advancing Translational Sciences (NCATS), 2010) are described below.

Results filed as inconclusive are left out. Where a call stands in place of a potency, no number is given. Calls of active or inactive are those of the source. Calls follow the shape of the full dose curve.
Potency is read from the fitted curve at half-maximal effect.

The test in a line: A qHTS for Small Molecule Inhibitors of Shiga Toxin (Confirmatory). Also: nearly all actives have a fitted effect of over 75% in size. To be noted: Cell-based Shiga toxin protection reporter assay; series mostly up to 38.3 µM. Background: qHTS replaces the single test concentration by a dilution series.
Take `Cc1cc(N2CCCCCC2)nc(-c2ccccc2O)n1`: the Potency was 17.9 µM (active).

As to `O=C(Nc1ccccc1)c1ccccc1O`, the Potency is 14.2 µM (active).

On to `CC(=O)N/C(=C\c1ccccc1)C(=O)Nc1ccccc1C`, for which the Potency is 0.0798 µM (active).

For `COc1ccc(NC(=O)c2cccnc2Nc2ccc(OC)cc2)cc1`, the Potency entry is “inactive”.

For `NS(=O)(=O)c1cc(C(=O)NCC2CCCCC2)ccc1Cl`, the Potency entry is “inactive”.

On to `CSc1nc2ccc(N3C(=O)C4CCCCC4C3=O)cc2s1` (stereo not drawn), for which the Potency result is “inactive”.

For `O=c1cc(-c2cccc(F)c2)[nH]c2ccc(Cl)cc12`, the Potency entry was “inactive”.

In the case of `NC(=O)[C@@H]1CCCN1C(=O)c1ccc2nc(Cc3cccc(Cl)c3)oc2c1`, the Potency entry was “inactive”.

`COc1ccc(N(CCC#N)S(=O)(=O)c2ccc(Cl)cc2)cc1`: the Potency result is “inactive”.

For `Cc1cc(NC(=O)CSc2nc3ccsc3c(=O)n2Cc2ccccn2)n[nH]1`, the Potency is 25.2 µM (active).

For `O=C(Nc1ccc(Cl)cc1)C1CCN(C(=O)c2cccs2)CC1`, the Potency result is “inactive”.

`COCCCNC(=O)c1cn(C)c(=O)c2c1c1ccccc1n2C`: the Potency entry is “inactive”.

Regarding `COc1ccc2nc(SCC(=O)Nc3ccc4c(c3)CCC4)[nH]c2c1`, the Potency result was “inactive”.

With `COc1ccc(/C=C/c2nnc(NC(=O)CSc3ccc(Cl)cc3)s2)cc1`, the Potency was 11.3 µM (active).

Regarding `O=C(CSc1nnc(-c2ccccn2)o1)Nc1ccccc1C(F)(F)F`, the Potency was 8.95 µM (active).

Consider `CC(=O)N[C@@H](Cc1c[nH]c2ccccc12)C(=O)OCC(=O)Nc1ccc(Cl)c(S(=O)(=O)N(C)C)c1`, for which the Potency result is “inactive”.

In the case of `CN1CCN(C(=O)CN(C)S(=O)(=O)c2ccc(F)cc2)CC1`, the Potency entry was “inactive”.

Take `COc1ccccc1CNC(=O)Cn1cc([N+](=O)[O-])ccc1=O`: the Potency entry was “inactive”.

Consider `COc1cc(O)c2c(c1)oc(=O)c1c3cc(O)c(O)cc3oc21`, for which the Potency is 7.98 µM (active).

As for `Cc1cnc(NC(=O)c2ccc(-c3nc4ccccc4s3)o2)s1`, the Potency was 17.9 µM (active).

In the case of `O=C(O)c1ccn(Cn2cnc3ccccc32)n1`, the Potency result is “inactive”.

Consider `O=C(Cc1cccs1)Nc1nc(-c2ccc(F)c(F)c2)cs1`, for which the Potency was 6.34 µM (active).

As to `CCc1ccc(C(=O)c2oc3nc(C)cc(C)c3c2N)cc1`, the Potency was 5.04 µM (active).

As for `CCCn1c(C)cc(/C=C(\C#N)C(=O)OCC(=O)Nc2ccc(OC)c(Cl)c2)c1C`, the Potency was 8.95 µM (active).

In the case of `Cc1ccc(-c2nnc(SCC(=O)NC3CCCC3)n2C)cc1`, the Potency entry is “inactive”.

On to `COc1ccc(CNCC(=O)Nc2sccc2C#N)cc1`, for which the Potency is 20 µM (active).

For `COc1ccc2[nH]c(-c3ccccc3)cc(=O)c2c1`, the Potency is 0.0711 µM (active).

`CCOc1ncccc1C(=O)Nc1c(C)n(C)n(-c2ccccc2)c1=O`: the Potency result is “inactive”.

For `Cc1cnc(NC(=O)c2c(Cl)cnn2C)s1`, the Potency entry is “inactive”.

On to `O=C1C(Cl)=C(Nc2ccccc2)C(=O)c2ccccc21`, for which the Potency is 3.18 µM (active).

For `CC(=O)c1cccc(N2C(=O)C3C4CCC(C4=C(C)C)C3C2=O)c1` (stereo not drawn), the Potency entry was “inactive”.

Take `N=c1c(S(=O)(=O)c2ccc(Cl)cc2)cc2c(=O)n3ccccc3nc2n1C1CCCCC1`: the Potency result is “inactive”.

With `Cc1ccc([N+](=O)[O-])cc1NC(=O)CSc1nncn1-c1ccccn1`, the Potency result is “inactive”.

For `CCn1cc(C(=O)NCc2ccccc2Cl)cn1`, the Potency result was “inactive”.

On to `COCCCn1c(SCC(=O)OC2CCCCC2)nnc1-c1cccs1`, for which the Potency entry was “inactive”.

For `CCn1c(SCC(=O)NCc2ccco2)nc2c1c(=O)n(C)c(=O)n2C`, the Potency entry is “inactive”.

With `COc1ccc(NC(=O)c2c(Cl)n(C)c3ccccc23)cc1`, the Potency is 11.3 µM (active).

`Cc1cc(C)c2nc(-c3ccccn3)cc(C(=O)NCc3ccco3)c2c1`: the Potency was 15.9 µM (active).
